Screening data: PubChem, National Center for Advancing Translational Sciences (NCATS)
HT1080 IDH1KD tx: kills HT-1080 cells with IDH1 knockdown | HT-1080 IDH1 knockdown viability, ATP luminescence, 48 h | Potency, µM (titrated, usually from 46.1 µM), for inactives: at the top dose activity, negative = toxicity, actives largely listed as cytotoxic | actives 2% (n = 360,000) | AID 686971;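 further: potency means the concentration at half of the fitted maximal effect; 0% = DMSO wells and -100% = cell-free medium wells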
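IDH1KD HT-1080 cells, 750/well, RPMI + 5% FBS; compound pinned after 2 h settling; 48 h, 37 °C; CellTiter-Glo luminescence; % activity normalised to DMSO and no-cell wells; curves fitted, classed by r2 and efficacy.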
ELG1 DNA repair: ELG1-dependent DNA repair inhibition; HEK293T ELG1-luciferase reporter, luminescence, 16 h; DNA damage induced by 5-fluorouridine; Potency, µM (top dose mostly 46.1 µM), for inactives: top-dose activity change, negative = inhibition, actives largely listed as inhibitors; actives 2.3% (n = 330,000); further: potency means the concentration at half of the fitted maximal effect; nearly all actives have a fitted effect of over 55% in size
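DMSO vehicle served as the neutral condition. Each well held 2,000 cells given 5-fluorouridine plus compound; after 16 hr at 37 °C/5% CO2, ONE-Glo was added and luciferase measured 30 min later.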
IL1B secr inh: inflammasome signaling inhibition, IL-1 beta readout; THP-1 LPS/ATP IL-1B secretion, AlphaLISA, 16 h; hits give low values; activity change, % at 57.5 µM; actives 4.7% (n = 360,000); in the data active means activity change below about -50%; inconclusive means mostly about -30% to -49%
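Secreted IL-1B measured by AlphaLISA bead assay after 16 h compound exposure of THP-1 cells; compounds (final up to 57.5 uM) added 1 h before LPS (250 ng/mL) and ATP (1.25 mM) stimulation; lower signal means less secretion.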
TDP1 cell noCPT: qHTS for Inhibitors of human tyrosyl-DNA phosphodiesterase 1 (TDP1): qHTS in cells in absence of CPT | actives 15% (n = 420,000) | Potency, µM (doses to about 46.2 µM), inactives show at the top dose activity change, negative = growth inhibition, most hits filed as inhibitors | DT40 Tdp1-/- hTDP1 cells, no CPT, ATP luminescence, 48 h; further: potency means the concentration at half of the fitted maximal effect; nearly all actives have a fitted effect of over 55% in size
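Seeded 400 DT40-hTDP1 cells/well (vehicle DMSO, no 20 nM CPT); pinned compounds; ≥48 hr at 37 °C; CellTiter-Glo luminescence as viability measure.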
DT40 TDP1 CPT: DT40-hTDP1 cell growth loss with CPT | Potency, µM (series often up to 46.2 µM), without a hit: top-dose activity change, negative = growth inhibition, usual class: inhibitors | chicken DT40 Tdp1-/-;hTDP1 cells + 20 nM CPT, ATP luminescence, 48 h | actives 12% (n = 420,000); further: potency means the concentration at half of the fitted maximal effect; nearly all actives have a fitted effect of over 55% in size
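Cell growth measured by CellTiter-Glo luminescence after a minimum 48 h, 37 C compound exposure with 20 nM CPT in Tdp1-knockout DT40 cells stably expressing hTDP1, seeded 400/well; qHTS titration format.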
HT1080NT lethal: kills 2HG-producing HT-1080-NT fibrosarcoma cells; HT-1080-NT fibrosarcoma viability, CellTiter-Glo ATP luminescence, 48 h; actives 1.6% (n = 360,000); Potency, µM (titrated, usually from 46.1 µM), for the others: at the highest dose activity, negative = less viability, usual class: cytotoxic;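 further: NT is the 2HG producing partner of a matched IDH1 knockdown line; potency means the concentration at half of the fitted maximal effect; 0% = DMSO-treated cells and -100% = media-only wells without cells; nearly all actives have a fitted effect of over 55% in size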
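Viability of the 2HG-overproducing fibrosarcoma line after 48 hours of compound exposure at 37 degrees C was determined by luminescence with CellTiter-Glo, and concentration-effect curves were then fitted and categorized.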
Active calls of the source: *; i = inactive; ? = inconclusive; . = no result given. Rows were chosen to be rich in hits. Some 19% of all compounds tested hit in one or more screens of this group. Unless noted, the call rests on the fitted dose curve; in most records, active means well fitted curve in the direction sought with a large enough effect; inconclusive means small, poorly fitted or top-dose-only effect, or another doubt; inactive means no such curve, though single readings can be large; an effect the other way counts as inactive or inconclusive. Unless noted, on the % scale 0 is the no-effect control and ±100 the full control effect.

SMILES	HT1080 IDH1KD tx	ELG1 DNA repair	IL1B secr inh	TDP1 cell noCPT	DT40 TDP1 CPT	HT1080NT lethal
Nc1nc(N)c2snnc2n1	.	.	.	?	2%	.
CCOC(=O)c1c(C)[nH]c(C(=O)OCc2ccc([N+](=O)[O-])cc2)c1C	-11%	?	?	-10%	?	-2%
CCCCCCOC(=O)c1ccccc1NC(=O)/C=C/C(=O)O	-16%	-2%	-100*	?	16µM*	-12%
COCCCn1cc(CN2CC(N3CCCCC3)CS2(=O)=O)nn1 (centres undefined)	1%	.	22	0%	1%	21%
CN1CCN(c2nc3c(c(=O)[nH]c(=O)n3C)n2CCOc2ccccc2)CC1	10%	2%	-8	?	?	1%
CN(C)c1c2ccccc2nc2c(F)c(F)c(F)c(F)c12	-3%	?	-96*	21µM*	23µM*	-2%
OC[C@@H]1CN(Cc2ccc3c(c2)OCO3)C[C@H](n2cnc3c(N4CCN(c5ccccc5)CC4)ncnc32)O1	-20%	.	-1	?	18µM*	7%
Cn1nnc2cc(C(=O)Nc3ccccc3F)ccc21	22%	?	-25	-12%	4%	25%
COc1ccc(CNC(=O)CCc2nc3cccnc3n2Cc2ccc(OC)cc2)cc1	.	.	.	-18%	-5%	.
O=C(CN(Cc1ccco1)S(=O)(=O)c1ccccc1)N/N=C/c1ccccc1C(=O)O	-4%	15%	-12	-17%	-1%	2%
C=CCN=C1N[C@@H](c2cccc(C(F)(F)F)c2)C(C(=O)OC)=C(C)N1CC	-10%	11%	-25	?	?	-10%
O=c1c(-c2cccs2)nc2cncnc2n1C1CC1	.	.	.	-15%	0%	.
CCOC(=O)c1ccccc1NC(=O)C1CCN(c2ncnc3c2nc2n3CCCCC2)CC1	.	.	.	0%	-2%	.
CC(C)(C)NC(=O)C(c1ccc(F)cc1)N(Cc1cccs1)C(=O)c1ccc(CN2CCOCC2)o1 (centres undefined)	0%	-11%	-53*	?	-7%	2%
COc1ccccc1CNC(=O)C(CC(C)C)N1Cc2ccccc2C1=O (centres undefined)	.	.	.	21µM*	9.2µM*	.
Cc1cccc(C)c1Nc1c(-c2ccc(N3CCOCC3)cc2)nc2ncccn12	0%	?	?	21µM*	21µM*	0%
Cc1cc2c3c(c1C)C1(C(=O)N3C(C)(C)CC2C)C(C#N)=C(N)Oc2cc(O)ccc21 (centres undefined)	?	-9%	-62*	?	?	?
O=C(NCc1ccccc1)c1cnc(N2CCCCC2)c2ccccc12	.	.	.	?	23µM*	.
Clc1ccc(-c2csc(N3CCSCC3)n2)cc1	8%	?	7	29%	-16%	6%
Cc1cc([N+](=O)[O-])ccc1NC(=O)CN1C2CCC1CC(NC(=O)NC13CC4CC(CC(C4)C1)C3)C2 (centres undefined)	-10%	?	?	5.2µM*	15µM*	-3%
COCC(=O)N1CCC[C@@]2(CCN(C(=O)Nc3cccc(F)c3)C2)C1	.	.	.	-5%	11%	.
COc1ccccc1NC(=O)Nc1nc(CC(=O)N2CCN(c3ccccc3F)CC2)cs1	?	16µM*	-23	18µM*	?	-21%
CC1CCN(S(=O)(=O)c2ccc(NC(=O)CN3CCCCCC3)cc2)CC1	?	-20%	-50*	?	?	-17%
O=C(Nc1ccccc1)c1c(F)cccc1F	12%	?	-12	-11%	-3%	1%
Nc1cc(OCC(F)(F)F)cc([N+](=O)[O-])c1	2%	?	-10	-7%	0%	4%
CC(C)(C)c1csc(NC(=O)Cn2c(=O)oc3ccccc32)n1	-18%	?	15	?	16µM*	-6%
CN1CCc2c(sc(NC(=O)c3ccc(S(=O)(=O)N4CCCC4)cc3)c2C(N)=O)C1	24%	-9%	0	16µM*	?	18%
CC1=NN(C(=O)Cn2ccc([N+](=O)[O-])n2)C(O)(C(F)(F)F)C1 (centres undefined)	6%	-7%	i	5.8µM*	5.8µM*	9%
CS(=O)(=O)N1CCC(Oc2cccc(C(=O)NCCCC3CCCC3)c2)CC1	-1%	.	?	21µM*	?	8%
COc1ccc(-c2csc(Nc3cc(C)ccn3)n2)cc1OC	?	?	-87*	?	?	-27%
